Experimental data reported in PubChem BioAssay (NCATS).
Inconclusive results are not listed. Activity calls are given as the source filed them. The call rests on the fitted dose curve; in most records, active means well fitted curve in the direction sought with a large enough effect; inconclusive means small, poorly fitted or top-dose-only effect, or another doubt; inactive means no such curve, though single readings can be large; an effect the other way counts as inactive or inconclusive.

How the values were obtained:
CRL-7250 = normal cell line; test: Cytotoxic Profiling of Annotated Libraries Using Quantitative High-Throughput Screening (AID 1296008); details: Five cell lines viability, CellTiter-Glo ATP luminescence, 48-72 h; max response: active compounds read low; further: nearly all actives have a fitted effect of over 60% in size; on max response: on the % scale 0 is the no-effect control and ±100 the full control effect
Method in brief: (§1)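 Cells exposed to compounds for 48 or 72 hr at 37 degrees Celsius. Viability read as ATP-coupled luminescence with CellTiter-Glo after 10 min at room temperature.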

HaCat [1] = test: as above; details: Five cell lines viability, CellTiter-Glo ATP luminescence, 48-72 h; max response: active compounds read low
Method in brief: as §1

KB-3-1 = test: as above; details: Five cell lines viability, CellTiter-Glo ATP luminescence, 48-72 h; max response: active compounds read low
Method in brief: as §1

NIH3T3 = test: as above; details: Five cell lines viability, CellTiter-Glo ATP luminescence, 48-72 h; max response: active compounds read low
Method in brief: as §1

HACAT [2] = test: qHTS assay to identify novel small-molecules to repurpose for Merkel cell carcinoma treatment (AID 1296009); details: MCC and control cell lines, CellTiter-Glo viability, 72 h; at 44.8 µM (top of the series) unless noted; further: nearly all actives have a fitted effect of over 60% in size
Method in brief: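 Dose-response viability screen; 72 hr exposure at 37 degree celsius; CellTiter-Glo added, 10 min room temperature, luminescence read; RLUs scaled between no-cell and DMSO wells.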

C33A = test: Primary qHTS to identify gynecologic anti-cancer compounds using libraries of approved drugs and bioactive compounds (AID 1345084); details: Gynecologic cancer cell panel viability, ATPlite luminescence, 48 h; series mostly up to 57.5 µM; further: on the % scale 0 is the no-effect control and ±100 the full control effect; nearly all actives have a fitted effect of over 55% in size
Method in brief: (§2)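 Measured: luminescence after ATPlite addition (15 min, RT). Exposure: 48 h, 37 C, 5% CO2.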

CAOV3 = test: as above; details: Gynecologic cancer cell panel viability, ATPlite luminescence, 48 h; series mostly up to 57.5 µM
Method in brief: as §2

CASKI = test: as above; details: Gynecologic cancer cell panel viability, ATPlite luminescence, 48 h; series mostly up to 57.5 µM
Method in brief: as §2

Es-2 = test: as above; details: Gynecologic cancer cell panel viability, ATPlite luminescence, 48 h; series mostly up to 57.5 µM
Method in brief: as §2

HeLa = test: as above; details: Gynecologic cancer cell panel viability, ATPlite luminescence, 48 h; series mostly up to 57.5 µM
Method in brief: as §2

Hek293T = test: as above; details: Gynecologic cancer cell panel viability, ATPlite luminescence, 48 h, control line for the selectivity index; series mostly up to 57.5 µM
Method in brief: as §2

JEG-3 = test: as above; details: Gynecologic cancer cell panel viability, ATPlite luminescence, 48 h; series mostly up to 57.5 µM
Method in brief: as §2

OV90 = test: as above; details: Gynecologic cancer cell panel viability, ATPlite luminescence, 48 h; series mostly up to 57.5 µM
Method in brief: as §2

PA-1 = test: as above; details: Gynecologic cancer cell panel viability, ATPlite luminescence, 48 h; series mostly up to 57.5 µM
Method in brief: as §2

SKOV3 = test: as above; details: Gynecologic cancer cell panel viability, ATPlite luminescence, 48 h; series mostly up to 57.5 µM
Method in brief: as §2

O=C(O)c1ccc(S(=O)(=O)N(Cc2ccc(OC(F)(F)F)cc2)c2ncc(C(F)(F)F)cc2Cl)cc1
inactive: max response (CRL-7250) -3.34% | outcome (HaCat [1]) | max response (KB-3-1) 0.52% | max response (NIH3T3) -0.0805% | outcome (HACAT [2]) | Potency (C33A) | Potency (CAOV3) | Potency (CASKI) | Potency (Es-2) | Potency (HeLa) | Potency (Hek293T) | Potency (JEG-3) | Potency (OV90) | Potency (PA-1) | Potency (SKOV3)

CC(C)(C)c1ccc(C(=O)Nc2cn3cc(-n4ccnc4)ccc3n2)cc1
inactive: outcome (CRL-7250) | outcome (HaCat [1]) | max response (KB-3-1) 7.42% | max response (NIH3T3) -1.43% | outcome (HACAT [2]) | Potency (C33A) | Potency (CAOV3) | Potency (CASKI) | Potency (Es-2) | Potency (HeLa) | Potency (Hek293T) | Potency (JEG-3) | Potency (OV90) | Potency (PA-1) | Potency (SKOV3)

CNCCN1CCC(c2cc(CN(C)C(=O)c3cccc(Oc4ccccc4)c3)ccn2)CC1
inactive: max response (CRL-7250) 1.09% | outcome (HaCat [1]) | max response (KB-3-1) 8.17% | max response (NIH3T3) 1.12% | outcome (HACAT [2]) inactive [at 17.4 µM] | Potency (C33A) | Potency (CAOV3) | Potency (CASKI) | Potency (Es-2) | Potency (HeLa) | Potency (Hek293T) | Potency (JEG-3) | Potency (OV90) | Potency (PA-1) | Potency (SKOV3)

COc1ccc(S(=O)(=O)Nc2cc(Cl)cc(Cl)c2OC)cc1N1CCNCC1
inactive: max response (CRL-7250) -0.811% | outcome (HaCat [1]) | max response (KB-3-1) -5.04% | max response (NIH3T3) -3.81% | outcome (HACAT [2]) | Potency (C33A) | Potency (CAOV3) | Potency (CASKI) | Potency (Es-2) | Potency (HeLa) | Potency (Hek293T) | Potency (JEG-3) | Potency (OV90) | Potency (PA-1) | Potency (SKOV3)

CC1(C)CCCC2(C)C1C(OC(=O)/C=C/C=C/C=O)C=C1COC(=O)C12O (stereo not given)
inactive: max response (CRL-7250) -21.2% | outcome (HaCat [1]) | outcome (KB-3-1) | max response (NIH3T3) -7.98% | outcome (HACAT [2]) inactive [at 17.4 µM] | Potency (C33A) | Potency (CAOV3) | Potency (CASKI) | Potency (Es-2) | Potency (HeLa) | Potency (Hek293T) | Potency (JEG-3) | Potency (OV90) | Potency (PA-1) | Potency (SKOV3)

COc1cc(C2OC(c3ccc(OC)c(OC)c3)C(C)C2C)ccc1O (stereo not given)
inactive: max response (CRL-7250) -1.49% | outcome (HaCat [1]) | max response (KB-3-1) -5.2% | max response (NIH3T3) -6.22% | outcome (HACAT [2]) | Potency (C33A) | Potency (CAOV3) | Potency (CASKI) | Potency (Es-2) | Potency (HeLa) | Potency (Hek293T) | Potency (JEG-3) | Potency (OV90) | Potency (PA-1) | Potency (SKOV3)

Cc1ccc(-c2ncc[nH]2)cc1NC(=O)c1ccc(OCc2ccccn2)cc1
inactive: max response (CRL-7250) -5.69% | outcome (HaCat [1]) | max response (KB-3-1) -1.78% | max response (NIH3T3) -1.84% | outcome (HACAT [2]) | Potency (C33A) | Potency (CAOV3) | Potency (CASKI) | Potency (Es-2) | Potency (HeLa) | Potency (Hek293T) | Potency (JEG-3) | Potency (OV90) | Potency (PA-1) | Potency (SKOV3)

CC1(C)CC[C@]2(C(=O)O)[C@H](O)C[C@]3(C)C(=CCC4[C@@]5(C)CC[C@H](O[C@@H]6O[C@H](CO[C@@H]7OC[C@H](O)[C@H](O)[C@H]7O[C@@H]7OC[C@H](O)[C@H](O)[C@H]7O)[C@@H](O)[C@H](O)[C@H]6O)C(C)(C)C5CC[C@]43C)[C@@H]2C1 (stereo not given in full)
inactive: outcome (CRL-7250) | outcome (HaCat [1]) | outcome (KB-3-1) | max response (NIH3T3) -3.93% | outcome (HACAT [2]) inactive [at 9.27 µM] | activity change, negative = cytotoxicity (C33A) 3.19% [at 11.6 µM] | activity change, negative = cytotoxicity (CAOV3) 6.12% [at 11.6 µM] | activity change, negative = cytotoxicity (CASKI) -7.68% [at 11.6 µM] | activity change, negative = cytotoxicity (Es-2) -0.336% [at 11.6 µM] | activity change, negative = cytotoxicity (HeLa) -1.57% [at 11.6 µM] | activity change, negative = cytotoxicity (Hek293T) -1.34% [at 11.6 µM] | activity change, negative = cytotoxicity (JEG-3) 14% [at 11.6 µM] | activity change, negative = cytotoxicity (OV90) 2.79% [at 11.6 µM] | activity change, negative = cytotoxicity (PA-1) 4.95% [at 11.6 µM] | activity change, negative = cytotoxicity (SKOV3) 13.8% [at 11.6 µM]

CN1CC[C@@H](c2c(O)cc(O)c3c(=O)cc(-c4ccc(C(F)(F)F)cc4Cl)oc23)[C@@H]1CO
inactive: outcome (CRL-7250) | outcome (HaCat [1]) | max response (KB-3-1) 5.55% | max response (NIH3T3) -4.65% | outcome (HACAT [2]) | Potency (C33A) | Potency (CAOV3) | Potency (CASKI) | Potency (Es-2) | Potency (HeLa) | Potency (Hek293T) | Potency (JEG-3) | Potency (OV90) | Potency (PA-1) | Potency (SKOV3)

Cc1nc(C(=O)N2CCC[C@H]2Cc2nnc(-c3ccccc3)o2)c(-c2ccccc2F)s1
inactive: outcome (CRL-7250) | outcome (HaCat [1]) | outcome (KB-3-1) | max response (NIH3T3) 4.09% | outcome (HACAT [2]) | Potency (C33A) | Potency (CAOV3) | Potency (CASKI) | Potency (Es-2) | Potency (HeLa) | Potency (Hek293T) | Potency (JEG-3) | Potency (OV90) | Potency (PA-1) | Potency (SKOV3)

C=C1CC2OC(=O)C(=C)C2C(O)/C=C(\C)CCC1O (stereo not given)
inactive: max response (CRL-7250) -0.668% | outcome (HaCat [1]) | max response (KB-3-1) 5.02% | max response (NIH3T3) -10.3% | outcome (HACAT [2]) | Potency (C33A) | Potency (CAOV3) | Potency (CASKI) | Potency (Es-2) | Potency (HeLa) | Potency (Hek293T) | Potency (JEG-3) | Potency (OV90) | Potency (PA-1) | Potency (SKOV3)

CC1(C)Oc2ncnc(N)c2N=C1c1ccc(C23CCC(CC(=O)O)(CC2)CC3)cc1
inactive: max response (CRL-7250) 1.74% | outcome (HaCat [1]) | max response (KB-3-1) -2.56% | max response (NIH3T3) -15.7% | outcome (HACAT [2]) | Potency (C33A) | Potency (CAOV3) | Potency (CASKI) | Potency (Es-2) | Potency (HeLa) | Potency (Hek293T) | Potency (JEG-3) | Potency (OV90) | Potency (PA-1) | Potency (SKOV3)
